This passage reports composite z-score results from PubChem BioAssay.

Calls of active or inactive are those of the source.

Dihydroorotate dehydrogenase (quinone), mitochondrial (Plasmodium falciparum (isolate 3D7)), sequence (Q08210 whole entry, looked up): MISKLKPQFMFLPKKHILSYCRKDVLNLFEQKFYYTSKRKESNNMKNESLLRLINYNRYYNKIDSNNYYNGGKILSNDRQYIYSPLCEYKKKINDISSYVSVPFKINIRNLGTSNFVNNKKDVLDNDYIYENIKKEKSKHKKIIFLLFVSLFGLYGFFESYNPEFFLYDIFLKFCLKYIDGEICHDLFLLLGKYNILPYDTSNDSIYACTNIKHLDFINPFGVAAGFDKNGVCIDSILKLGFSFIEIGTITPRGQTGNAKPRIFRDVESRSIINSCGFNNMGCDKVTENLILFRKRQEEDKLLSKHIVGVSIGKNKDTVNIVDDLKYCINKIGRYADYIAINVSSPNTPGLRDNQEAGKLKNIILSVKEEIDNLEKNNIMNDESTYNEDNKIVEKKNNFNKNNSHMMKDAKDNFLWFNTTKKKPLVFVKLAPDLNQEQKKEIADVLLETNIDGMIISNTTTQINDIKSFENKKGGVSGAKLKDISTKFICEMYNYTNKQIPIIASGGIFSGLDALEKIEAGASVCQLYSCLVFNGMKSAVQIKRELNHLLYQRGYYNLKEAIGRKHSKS

The assay has as its target Dihydroorotate dehydrogenase (quinone), mitochondrial (Plasmodium falciparum (isolate 3D7)) (UniProt Q08210). In words: PfDHODH enzyme inhibitors, primary screen, biochemical, C-terminal His tag, absorbance 600 nm (AID 1175).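 Further: recombinant parasite enzyme with a five histidine tag at its C terminus; test concentration not given here.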 The note with it: DCIP absorbance 600 nm, higher = more signal, called active from +8 up or from −8 down.
Turning to `COc1ccc(C(=O)Nc2ccc(CN3C(=O)[C@]4(O[C@H](CC(=O)N(CCO)Cc5ccccc5)[C@@H]([Si](C)(C)c5ccc(OC)cc5)[C@@H]4C)c4ccccc43)cc2)cc1`, the composite z-score is -0.633 (inactive).
As for `Cc1ccc(S[C@]2(C(=O)NC(C)C)CC(=O)N(Cc3ccccc3)[C@@H]2c2ccc(CO)cc2I)cc1`, the composite z-score was -0.489 (inactive).
The result for `C=C(CCCC)C(=O)CC[C@@H](OC(C)=O)c1ccc(OCCO)cc1` reads -1.78 (inactive).
The result for `COC(=O)[C@@]1(Cc2ccc(F)cc2)[C@H]2c3cc(C(=O)N4CCCC4)n(CCc4c[nH]c5cc(F)ccc45)c3C[C@H]2CN1C(=O)c1ccccc1` reads -0.362 (inactive); that for `C=CCN1C(=O)[C@]2(O[C@H](CCO)[C@@H]([Si](C)(C)c3ccc(OC)cc3)[C@@H]2C)c2cc(N3C(=O)c4ccccc4Oc4ccccc43)ccc21`, 1.11 (inactive).
For `COC(=O)C(CC#Cc1ccc2c(c1)[C@]1(C(=O)N2)[C@H](c2ccc(OCCO)cc2)N2[C@H](c3ccccc3)[C@H](c3ccccc3)OC(=O)[C@H]2[C@@H]1C(N)=O)C(=O)OC` the value was -1.24 (inactive); for `CC(C)N1C(=O)[C@@]2(Cc3ccccc31)c1ccccc1C(=O)N(Cc1ccccc1C(F)(F)F)[C@H]2c1ccc(CO)cc1`, -18 (active); for `C=C(C(=O)CC[C@@H](OC(=O)c1ccccc1-c1ccccc1C(=O)O)c1ccc(OCCO)cc1)C(C)C`, -1.29 (inactive).
`COc1ccc(CCNC(=O)[C@@]2(C)c3ccccc3C(=O)N(Cc3ccc(OC(F)(F)F)cc3)[C@H]2c2ccc(CO)cc2)cc1`: the composite z-score was -0.0074 (inactive).
For `[N-]=[N+]=NCc1ccccc1[C@H]1OC(c2ccc(OCCCO)cc2)=N[C@@]1(Cc1ccccc1N=[N+]=[N-])C(=O)O` the value was -0.862 (inactive); for `CC(C)c1ccc(NN2C(C(O)C3CCCCC3)C=CC3C(=O)N(c4ccccc4)C(=O)C32)cc1` (stereo not given), -0.74 (inactive).
In the case of `CC(CO)N1C(=O)[C@@H]2[C@H]3C(=O)OCC=C[C@H]3OC23C=CCN(c2ccc4ccccc4c2)C(=O)[C@@H]13` (stereo not given in full), the composite z-score is 0.0007 (inactive).
The result for `O=C1O[C@H](c2ccccc2)[C@H](c2ccccc2)N2[C@H]1[C@@H](C(=O)O)[C@]1(C(=O)Nc3ccccc31)[C@H]2c1ccc(OCCO)cc1` reads -0.652 (inactive); that for `C=CCNC(=O)[C@@H]1[C@H]2C(=O)O[C@H](c3ccccc3)[C@H](c3ccccc3)N2[C@H](c2ccc(OCCO)cc2)[C@@]12C(=O)N(C(=O)OCCOC)c1ccccc12`, 0.659 (inactive); that for `C[C@]1(C(=O)NC2CC2)c2ccccc2C(=O)N(Cc2cc(F)cc(C(F)(F)F)c2)[C@H]1c1ccc(CO)cc1`, 0.712 (inactive).
For `C=CCNC(=O)[C@@H]1[C@H]2C(=O)O[C@H](c3ccccc3)[C@H](c3ccccc3)N2[C@H](c2ccc(O)cc2)[C@@]12C(=O)Nc1ccc(C#CC3=CCCCC3)cc12` the value was -0.691 (inactive); for `Cc1cccc([C@H]2C[C@H]3C(Br)=C[C@@]2(CO)C(=O)[C@]32CO2)c1`, -0.287 (inactive); for `COc1ccc(CCNC(=O)[C@@]2(c3ccc([N+](=O)[O-])cc3)CC(=O)N(C3CCCCC3)[C@@H]2c2ccc(CO)cc2I)cc1`, 1.45 (inactive).
For `C=CC[C@]12N=C(c3ccc(OCCCO)cc3)O[C@H]1c1ccccc1N(CCC)C2=O` the value was -0.536 (inactive); for `[N-]=[N+]=Nc1ccccc1C[C@@]1(C(=O)NCc2ccccc2)N=C(c2ccc(OCCCO)cc2)O[C@@H]1c1ccccc1`, 0.889 (inactive).
For `O=C1O[C@@H](c2ccccc2)[C@@H](c2ccccc2)N2[C@@H](c3ccccc3OCCO)[C@]3(C(=O)Nc4ccc(C#CC5(O)CCCCCC5)cc43)[C@@H](C(=O)N3CCCCCCC3)[C@H]12`, the composite z-score is -1.03 (inactive).
For `C=CC[C@H](O)c1ccc(O)c2ccccc12` the value was -1.86 (inactive); for `C=C1C(=O)C=C2CN(C(=O)c3ccccc3)[C@@](Cc3ccc(F)cc3)(C(=O)OC)[C@@H]12`, -1.67 (inactive).
The result for `COc1ccc(C(=O)Nc2cccc(CN3C(=O)[C@]4(O[C@H](CC(=O)N(CCO)Cc5ccccc5)[C@@H]([Si](C)(C)c5ccc(OC)cc5)[C@@H]4C)c4ccccc43)c2)cc1` reads -1.92 (inactive); that for `COC(=O)C1=CC(CCCO)=CC(c2ccc(CN3CCCC3)cc2)N(C)C=C1C(=O)OC` (stereo not given), -1.58 (inactive); that for `[N-]=[N+]=NCc1ccccc1C[C@@]1(C(=O)NCCN2CCOCC2)N=C(c2ccc(OCCCO)cc2)O[C@@H]1c1ccccc1`, 0.742 (inactive).
The result for `COC(=O)C(CC#Cc1ccc2c(c1)[C@]1(C(=O)N2)[C@H](C(=O)N2CCCCCCC2)[C@H]2C(=O)O[C@H](c3ccccc3)[C@H](c3ccccc3)N2[C@@H]1c1ccc(OCCO)cc1)C(=O)OC` reads -1.22 (inactive).
Consider `CN(C)C(=O)[C@]1(CCS(=O)(=O)c2ccccc2)N=C(c2ccc(OCCCO)cc2)O[C@@H]1c1ccccc1CN=[N+]=[N-]`, for which the composite z-score is 0.37 (inactive).
Regarding `CC1CC/C=C\[C@H]2OC34C=CCN(CCN5CCOCC5)C(=O)[C@H]3N(C(CO)C(C)C)C(=O)[C@@H]4C2C(=O)O1` (stereo not given in full), the composite z-score is -3.11 (inactive).
The result for `COc1ccc([Si](C)(C)[C@H]2[C@H](CC(=O)N(CCO)Cc3ccccc3)O[C@@]3(C(=O)N(c4ccccc4)c4ccccc43)[C@@H]2C)cc1` reads 0.531 (inactive); that for `C=CCNC(=O)[C@H]1[C@@H]2C(=O)O[C@@H](c3ccccc3)[C@@H](c3ccccc3)N2[C@@H](c2ccc(O)cc2)[C@]12C(=O)Nc1ccc(C#CCC(C(=O)OC)C(=O)OC)cc12`, -7.4 (inactive); that for `CC[C@@H]1C=C(C(=O)O)[C@H](c2cccc(Cl)c2)N1S(=O)(=O)c1ccc(C)cc1`, -0.831 (inactive).
The result for `C=CCOC(=O)[C@H]1[C@@H]2C(=O)O[C@@H](c3ccccc3)[C@@H](c3ccccc3)N2[C@@H](c2ccc(OCCOC(=O)[C@H]3C[C@H]4C(=O)NCC(=O)N4[C@H]3c3ccc(O)cc3)cc2)[C@]12C(=O)Nc1ccccc12` reads 0.814 (inactive).
The result for `OCCCc1cc[n+](Cc2cc3c(cc2Br)OCO3)cc1` reads -0.22 (inactive).
In the case of `COc1ccc([Si](C)(C)[C@@H]2[C@@H](CC(=O)N(CCO)Cc3ccccc3)O[C@]3(C(=O)N(Cc4cccc(I)c4)c4ccccc43)[C@H]2C)cc1`, the composite z-score was 0.704 (inactive).
